# From PubChem BioAssay
# Wnt bcat act: Wnt/beta-catenin pathway activators, primary screen, cell-based, plate reader, single point | activation, % at 9.35 µM | AID 743398, 2014 | hit rate 1.2% among 300,000 | Wnt/beta-catenin reporter cell assay, activator; in the data active means activation above about 30%, passing the limit was not always enough; inconclusive means no clear call, values can overlap the other calls
# MITF act: activators of MITF-driven TRPM1 promoter reporter, primary screen, cell-based, SK-MEL-5, luciferase, single point; hit rate 0.75% among 300,000; SK-MEL-5 TRPM1-promoter luciferase, 24 h; % of positive control, neutral wells = 0; AID 588334, 2011; activation, % at 12.5 µM;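 active means mean activation of at least 80% with every replicate also reaching 80%; inconclusive means mean reaches 80% but some replicate falls short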
# esBAF inh: Bmi1 luciferase reporter increase in mESCs, primary screen, esBAF inhibitor project, mouse ES cells, Bmi1 luciferase knock-in, single point. 24 h; 100% = twice the neutral-well signal. reporter increase, % at 12.5 µM. hit rate 2% among 350,000; in the data active means activation above about 40%; inconclusive means no clear call, values can overlap the other calls;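 further: a rise in the Bmi1 reporter signal indicates esBAF inhibition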
# GAA850 FXN act: FXN promoter activators, primary screen, cell-based, luciferase luminescence, HEK293 lucGAA850; HEK293 lucGAA850 FXN promoter luciferase reporter, 24 h; percent of 10 µM SAHA response; activation, % at 6 µM; hit rate 0.56% among 360,000; AID 540364, 2011;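 active means activation above the average of all compounds screened plus 3 SD, cutoff fixed separately per campaign, cut at about 7.5% in these data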
# Numbers stand for hits; . = inactive; ? = inconclusive; / = no result given. In the library only some 2.8% were active in any assay of this set; here they are far more common.
SMILES,Wnt bcat act,MITF act,esBAF inh,GAA850 FXN act
C[C@H](O)C#Cc1cnc2c(c1)C(=O)N([C@@H](C)CO)C[C@H](C)[C@H](CN(C)Cc1ccccn1)O2,/,/,.,/
CCOC(=O)c1sc(NC(=O)c2ccc3nc[nH]c3c2)nc1C,.,.,53,.
C[C@@H]1CN([C@@H](C)CO)C(=O)c2cc(-c3cccc(F)c3)cnc2O[C@@H]1CN(C)CC1CCOCC1,/,/,.,/
N#Cc1nc(-c2ccc(Cl)cc2)oc1NCc1ccco1,38.4,.,52.4,.
C[C@H](CO)N1C[C@H](C)[C@H](CN(C)S(=O)(=O)c2ccccc2)Oc2ccc(NC(=O)Nc3cccc4ccccc34)cc2CC1=O,/,/,.,/
C/C=C/c1cnc2c(c1)C(=O)N([C@H](C)CO)C[C@H](C)[C@@H](CN(C)C(=O)NC1CCCCC1)O2,/,/,.,/
CO[C@@H]1CN(C)C(=O)c2cc(NC(=O)NC(C)C)ccc2OC[C@@H](C)N(CCC(F)(F)F)C[C@H]1C,/,/,.,/
Cc1ccc2c(COC(=O)c3n[nH]c4ccccc34)cc(=O)oc2c1,/,/,69,.
COc1cc(C=NN2CCCCC2)cc(OC)c1OC,.,/,.,.
O=C(Nc1nc(-c2cccnc2)cs1)c1cccc([N+](=O)[O-])c1,.,.,?,.
O=C(CNC(=O)c1cn2ccccc2n1)Nc1ccc(F)c(F)c1,35,.,/,.
CC(C)n1c(=O)c2ccccc2n1C(=O)c1ccccc1,.,/,.,/
COc1ccc(-c2cc3cc4c(cc3cn2)OCO4)cc1,36.7,.,.,.
O=C(c1cc(COc2ccc(F)cc2F)on1)N1CC[C@@H]2CCCC[C@H]2C1,.,.,.,.
COCCc1nc2ccc(C(=O)N3CCCCC3COC)cc2o1 (stereo unspecified),.,.,.,.
Cc1ccc(COn2c(-c3ccc(Cl)cc3)nc3ccc([N+](=O)[O-])cc32)cc1,42.4,102.5,53.7,.
COc1cccc(-c2cc(C(=O)N3CCc4ccccc4C3)no2)c1,/,.,.,.
C[C@H](CO)N1C[C@H](C)[C@@H](CN(C)Cc2cccc(C(=O)O)c2)Oc2cc(C#CCC3CCCC3)ccc2S1(=O)=O,/,/,.,/
COc1ccc(NC(=O)N(C)C[C@@H]2OCCCC[C@H](C)Oc3ccc(NC(=O)NC4CCCCC4)cc3C(=O)N([C@H](C)CO)C[C@@H]2C)cc1,/,/,.,/
COc1ccc(-c2ccc([C@H]3[C@@H](C#N)N(C(=O)c4cccc(F)c4)[C@@H]3CO)cc2)cc1,/,/,50.7,/
COC(=O)c1c(-c2ccc(OC)cc2)sc2ccc(N3CCOCC3)cc12,.,.,42.2,.
O=C(Nc1ccc2c(c1)oc1ccccc12)c1ccncc1,?,/,.,.
O=C(c1cc2ccccc2[nH]1)N1O[C@@H]2C=C[C@H]1C2,?,.,42,.
O=C(O)c1cccc(NCc2cccnc2)c1,/,.,.,.
CCCOc1ccc(-c2c(=O)n(OCC(=O)OCC)c3ccccc3[n+]2[O-])cc1,.,/,70,.
SMILES,Wnt bcat act,MITF act,esBAF inh,GAA850 FXN act
COc1ccccc1-c1cc(C(=O)NCCc2ccccc2)no1,.,/,60,.
Cc1ccc(NC(=O)c2nnn(-c3ccc4c(c3)OCCO4)c2N)cc1,.,99,70,.
Clc1ncnc2c1oc1ccccc12,66.5,.,51.6,.
O=C(Nc1ccccc1)Nc1ccc2ccccc2c1,43.7,91.7,/,.
Cc1noc(C)c1NC(=O)N1C[C@H](O)COC[C@@H]2O[C@H](CC(=O)NCC3CCCCC3)CC[C@H]21,/,/,.,/
COc1ccc(-c2nnc(-c3cc4ccccc4oc3=O)o2)cc1,/,.,.,.
C=CCN1N=C(/C=C/c2ccc(OC)cc2)CCC1=O,.,.,?,.
Cc1noc(C)c1NC(=O)Nc1cccc2c1O[C@H](CN(C)Cc1ccc(Cl)c(Cl)c1)[C@H](C)CN([C@@H](C)CO)C2=O,/,/,.,/
Cc1ccc(S(=O)(=O)Nc2cccc3c2O[C@@H](CN(C)CC2CCCCC2)[C@H](C)CN([C@H](C)CO)C3=O)cc1,/,/,.,/
CC1(C(=O)OCC(=O)c2c[nH]c3ccccc23)CC1(Cl)Cl (stereo unspecified),/,96.1,46.1,.
C/C(=N/NC(=O)c1cc(C(C)C)[nH]n1)c1cccs1,33,.,.,.
CCCNC(=O)C[C@H]1CC[C@@H]2[C@H](COC[C@@H](O)CN2CC2CCCCC2)O1,/,/,.,/
C=CCc1c(C)nc2c(-c3ccccc3)cnn2c1N1CCOCC1,40.2,.,83.8,.
CN(C)S(=O)(=O)c1ccc(NC(=O)c2ccccn2)cc1,.,?,.,.
Cc1c(C(=O)NC(=S)NCC(C)C)oc2ccccc12,.,90,/,.
Cn1cnnc1SCC(=O)Nc1ccc2nc(SCc3cccc4ccccc34)sc2c1,/,.,/,.
CCn1cnc2cc(NCc3cccs3)ccc21,.,.,.,.
CC(=O)N(c1cccc(C)c1)C1SC(=O)N(c2ccccc2)C1=O (stereo unspecified),.,.,.,.
O=C(Nc1ccc2c(c1)oc1ccccc12)c1cccnc1,/,106,68,.
O=C(NC(=S)Nc1ccc(NC(=O)c2cccs2)cc1)c1cc2ccccc2o1,/,.,/,.
Cc1ccccc1S(=O)(=O)N1CC[C@H]2[C@H](CO)Nc3ccc(-c4ccc(C#N)cc4)cc3[C@H]21,/,/,.,/
COc1ccc(C(=O)C(=NN)c2ccccc2)cc1,.,/,45,.
CC(=O)c1ccc(-c2nnc(CCC(=O)N(C)Cc3cccc4cnccc34)o2)s1,.,.,/,.
Cc1cccc(C)c1NC(=O)/C(C#N)=C/c1ccc(-c2ccc(C(=O)O)cc2)o1,.,/,128,.
COc1cc(SC)ccc1C(=O)Nc1ccc2c(c1)CCC2,.,.,47,.
SMILES,Wnt bcat act,MITF act,esBAF inh,GAA850 FXN act
Cn1cnnc1SCC(=O)Nc1ccc2nc(SCc3ccccc3)sc2c1,.,.,68.6,.
CC(C)NC(=O)N[C@@H]1CC[C@H](CCNC(=O)C2CCOCC2)O[C@H]1CO,/,/,.,/
CCCN(C)C[C@H]1OCCCC[C@H](C)Oc2ccc(NC(=O)CCC(F)(F)F)cc2C(=O)N([C@@H](C)CO)C[C@H]1C,/,/,.,/
Clc1ccc(/C=N/Nc2nc(Cl)nc3ccccc23)cc1,/,/,57.9,.
COc1cc2ccccc2cc1C(=O)Nc1ccc(C)cc1,.,/,46,.
COc1ccc(C(=O)CC(=O)c2ccc(OC)cc2)cc1,.,.,.,.
CN1CCN(C(=O)C[C@H]2C[C@@H]3c4cc(NC(=O)C5CCOCC5)ccc4O[C@@H]3[C@@H](CO)O2)CC1,/,/,.,/
CO[C@@H]1CN(C)C(=O)c2ccc(NC(=O)Cc3ccccc3)cc2OC[C@H](C)N(C(=O)c2ccccc2F)C[C@H]1C,/,/,.,/
Cc1ccc(-c2nnc(CCC(=O)N(C)Cc3nccs3)o2)s1,.,.,44.0,.
COc1ccc(/C=C/c2nnc(NC(C)=O)s2)cc1,37,/,.,.
Nc1nc(-c2ccccc2)cs1,/,.,?,.
COc1cc([N+](=O)[O-])ccc1N=Nc1c(N)[nH]n(-c2ccccc2)c1=O,.,.,/,.
C/C(=N\Nc1nccnc1Cl)c1ccc(O)cc1,.,/,42,.
